Shown are actives, neighbours in structure and some others; about 4.8% of the full set was active somewhere.
ssDAF-12 act = S. stercoralis DAF-12 nuclear receptor activators, primary screen, cell-based, luminescence, HEK293, GRIP1 co-expression, lit1-tk-luc | Nuclear hormone receptor DAF-12 (Strongyloides stercoralis) | HEK293 ssDAF-12/GRIP1 lit1-tk-luc reporter; % of 3 µM dafachronic acid response | activation, % at 6.8 µM | 370,000 compounds, 1% hits | AID 652126, 2013;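 active means activation above the mean over all tested compounds plus 3 SD, cut at about 0.9% in these data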;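 further: 0% = DMSO-only wells and 100% = 3 µM delta7-dafachronic acid wells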
DAX1 inh-1 = DAX1 (NR0B1) inhibitors, primary screen, cell-based, HEK293, Gal4-DAX1, luciferase luminescence | 340,000 compounds, 0.99% hits | inhibition, % at 6.75 µM | HEK293 Gal4-DAX1 luciferase reporter | AID 504766, 2011;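 active means inhibition above the mean over all tested compounds plus 3 SD, cut at about 4.2% in these data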;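 further: 0% = DAX1-transfected cells with DMSO and 100% = empty-vector control cells with DMSO; inhibition shows as a rise in luminescence from relieved DAX1 repression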
Target sequence (P51843 207-470 limits assumed): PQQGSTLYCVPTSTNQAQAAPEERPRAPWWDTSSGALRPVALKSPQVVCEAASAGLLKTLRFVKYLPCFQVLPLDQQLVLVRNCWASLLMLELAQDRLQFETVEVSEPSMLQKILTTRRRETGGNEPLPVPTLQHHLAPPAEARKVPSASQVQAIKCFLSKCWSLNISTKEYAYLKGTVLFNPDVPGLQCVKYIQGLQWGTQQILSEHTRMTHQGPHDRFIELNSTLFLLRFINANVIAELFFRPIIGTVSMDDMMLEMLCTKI
hgDAF12 agonist = H. glycines DAF-12 receptor agonists, primary screen, cell-based, luminescence, HEK293, GAL4 fusion, UAS-luciferase; HEK293 GAL4-hgDAF12 UAS-luciferase reporter, agonist luminescence; normalized to butyrate control; 370,000 compounds, 1.8% hits; Nuclear hormone receptor DAF-12 (Heterodera glycines), GAL4 fusion; activation, % at 6.8 µM;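 active means activation above a cutoff set at the mean of all screened compounds plus 3 SD, cut at about 10% in these data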;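 further: 0% = DMSO wells and 100% = sodium butyrate wells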
hcDAF12 agonist = H. contortus DAF-12 nuclear receptor activators, primary screen, cell-based, luminescence, HEK293, lit1-tk-luc reporter; HEK293 hcDAF-12 lit1-tk-luc reporter; 0% DMSO, 100% Δ7-dafachronic acid; 370,000 compounds, 1.4% hits; activation, % at 6.8 µM; AID 652067, 2013;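 active means activation above the mean of all tested compounds plus 3 SD, cut at about 5.5% in these data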;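 further: 100% = response to 3 µM Δ7-dafachronic acid high control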
SMARCA2 activ = SMARCA2 (BRM) function activators, primary screen, cell-based, luminescence, high throughput; activation, % at 9.1 µM; MG213 cells, MMTV-luciferase reporter, dexamethasone, overnight; 370,000 compounds, 1% hits; in the data active means activation above about 7.8%;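 further: 0% = vehicle wells and 100% = reference activator wells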
DAX1 inh-2 = DAX1 (NR0B1) inhibitors on StAR promoter, primary screen, cell-based, luminescence, SF-1 (NR5A1), full-length DAX-1; 370,000 compounds, 1.1% hits; AID 652010, 2013; inhibition, % at 6.8 µM; HEK293T StAR-luciferase reporter, SF-1/DAX-1 repression relief;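 active means inhibition above the mean over all tested compounds plus 3 SD, cut at about 3.6% in these data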;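 further: 0% = DAX-1 cells with DMSO and 100% = cells lacking DAX-1 with DMSO; higher inhibition means more luminescence from relief of DAX-1 repression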
LXRb hcDAF ctr = LXR agonists, Gal4 luciferase reporter, confirmation, counter-screen for hcDAF-12 agonist project, cell-based, luminescence, HEK293, H. contortus campaign; HEK293 Gal4-LXR tk-luc reporter, 24 h; normalized: DMSO 0%, positive control 100%; AID 743027, 2013; activation, % at 6.8 µM; shares compounds with hcDAF12 agonist; 3,400 tested, under 10 active;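 active means mean percent activation of the reporter above a cutoff set as the average over tested compounds plus their standard deviation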
hcDAF12 conf = H. contortus DAF-12 receptor agonists, confirmation, cell-based, luminescence, HEK293, lit1-tk-luc, triplicate | activation, % at 6.8 µM | 3,400 compounds, 61% hits | shares compounds with hcDAF12 agonist | AID 743032, 2013 | HEK293 hcDAF-12 lit1-tk-luc reporter; % of Δ7-dafachronic acid response;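 active means mean activation across triplicate tests above the threshold derived from the earlier primary screen, cut at about 5.5% in these data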;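 further: 0% = DMSO only wells and 100% = 3 µM Δ7-dafachronic acid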
hgDAF12 ag = H. glycines DAF-12 receptor agonists, confirmation, cell-based, luminescence, HEK293, GAL4-LBD fusion | HEK293 GAL4-hgDAF12 luciferase reporter, agonist mode; percent of butyrate response | AID 743050, 2013 | shares compounds with hgDAF12 agonist | activation, % at 6.8 µM | 3,300 compounds, 80% hits;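 active means mean activation over triplicate wells above the hit cutoff derived from the earlier primary screen, cut at about 11% in these data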;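 further: 0% = DMSO low control and 100% = 2 mM sodium butyrate high control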
LXRb DAF12 ctr = LXR agonists, Gal4 luciferase reporter, confirmation, counter-screen for hgDAF-12 agonist project, cell-based, luminescence, HEK293, H. glycines campaign; AID 743051, 2013; 24 h; 3,300 tested, under 10 active; shares compounds with hgDAF12 agonist; activation, % at 6.8 µM;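 active means mean activation of the triplicate above a set limit carried over from the primary screen, none filed active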
* hit, by the source's call; nt = no result given.

SMILES | ssDAF-12 act | DAX1 inh-1 | hgDAF12 agonist | hcDAF12 agonist | SMARCA2 activ | DAX1 inh-2 | LXRb hcDAF ctr | hcDAF12 conf | hgDAF12 ag | LXRb DAF12 ctr
Cc1cccc(NC(=O)Nc2ccc(F)cc2)n1 | -1 | -1 | 7 | 1 | 2 | 2 | nt | nt | nt | nt
Cc1ccc(N=Nc2c(N)n[nH]c2N)cc1 | -1 | 0 | 6 | 2 | 2 | 1 | nt | nt | nt | nt
COc1cccc(N2CCN(C(=O)CSc3nc4ncccc4[nH]3)CC2)c1 | -2 | nt | 2 | -2 | -4 | -1 | nt | nt | nt | nt
COC(=O)[C@H](Cc1ccccc1)N(C)S(=O)(=O)c1cccc(S(=O)(=O)N(C)[C@@H](Cc2ccccc2)C(=O)OC)c1 | -1 | -1 | -4 | -2 | -1 | 0 | nt | nt | nt | nt
Cc1cc2ncc(-c3ccccc3)nc2cc1C | 1.7* | 5.0* | 19* | 14* | 2 | 3 | 2 | 11* | 23* | 1
C[C@@H](O[Si](c1ccccc1)(c1ccccc1)C(C)(C)C)[C@@H]1NC(=O)[C@@H]2C[C@]3(Br)c4ccccc4N(S(=O)(=O)c4ccccc4)[C@@H]3N2C1=O | -2 | nt | 4 | 0 | nt | nt | nt | nt | nt | nt
CC(C)C(=O)N[C@H]1[C@H](O)CCC[C@@]12C(=O)N(Cc1ccccc1)c1ccccc12 | -1 | nt | 2 | 1 | 3 | 1 | nt | nt | nt | nt
CCCS(=O)(=O)NCc1cn2c(C)csc2n1 | 1.1* | 4 | 15* | 10* | 2 | 3.8* | 0 | 4 | 6 | 0
Cc1cc(OCc2nc3ccccc3s2)ccc1N | 2.0* | 3 | 14* | 13* | 4 | 2 | 1 | 14* | 19* | 1
Cc1nc2nc(-c3cccs3)[nH]c2cc1Br | 1.0* | 3 | 23* | 8.9* | 7 | 1 | 1 | 8.3* | 22* | 1
O=C(CCc1nnc(CCc2c[nH]c3ccccc23)o1)NC1CCC1 | 1.1* | 3 | 16* | 7.6* | 2 | 2 | 0 | 6.2* | 12* | 0
COCCNS(=O)(=O)c1ccc2c(c1)C(=O)c1cc(S(=O)(=O)NCCOC)ccc1-2 | -1 | 0 | -2 | -1 | -3 | -1 | nt | nt | nt | nt
CCCCCC(=O)NC1CCCCN(Cc2cccc(Cl)c2)C1=O (stereo unspecified) | -1 | nt | -3 | -1 | -3 | 0 | nt | nt | nt | nt
CCOC(=O)c1c(C)nc2c3ccccc3ccn12 | 2.7* | 2 | 19* | 9.7* | 7 | 3.7* | 1 | 12* | 17* | 1
O=C(N/N=C/c1c[nH]c2ccccc12)c1ccc2c(c1)OCCO2 | 1.7* | 3 | 18* | 13* | 0 | 1 | 1 | 7.0* | 23* | 1

Screens: PubChem BioAssay, The Scripps Research Institute Molecular Screening Center
